# Laboratory results taken from PubChem BioAssay AID2314 (National Center for Advancing Translational Sciences (NCATS), 2010).
# In all, about 300,000 compounds went through this assay and about 37,000 (12%) were called active. Cut-off read from the data, not from the text of the source: active = max response mostly above about 13% (no sharp cut-off); inactive = mostly below about 14%. Shown is part of a subset that was picked to be rich in actives.
# Assay: Cycloheximide Counterscreen for Small Molecule Inhibitors of Shiga Toxin; note: read at 38.3 µM for the half of the compounds with a filed dose; 0% is about no effect
# Conditions: cell reporter, cycloheximide protein synthesis inhibition counterscreen; stronger effect = higher value
row,Structure (SMILES),max response
1,COc1cc(/C=N/O)ccc1OCc1ccc([N+](=O)[O-])cc1,88.7% (active)
2,Cc1ccc(CC(=O)Nc2cccc(C#N)c2)cc1,14.1% (inactive)
3,COc1ccc2c(c1)C(=C(C#N)C#N)C(=O)N2CCc1ccccc1,13.7% (active)
4,NC(=O)COc1ccccc1C(=O)NC12CC3CC(CC(C3)C1)C2,0.476% (inactive)
5,Cc1cccc(C)c1-n1c(C)cc(/C=C2\C(=O)NN(c3ccccc3)C2=O)c1C,-1.17% (inactive)
6,COc1ccccc1CN1CCN(C(c2ccccc2)c2ccccc2)CC1,-1.72% (inactive)
7,COc1ccccc1N1N=C(c2cccs2)CC1c1ccccc1 (configuration not stated),6.34% (inactive)
8,COc1ccc(S(=O)(=O)N2CCC(C(=O)NCc3ccco3)CC2)cc1C,-1.76% (inactive)
9,Cn1cnc(S(=O)(=O)Nc2ccc3c(c2)OCCO3)c1,-2.48% (inactive)
10,CC1CCCCC1NC(=O)C1CCCN1S(=O)(=O)c1cccc2nsnc12 (configuration not stated),3.55% (inactive)
11,Cc1ccc(C(=O)N2CC(=O)Nc3ccc(F)cc3C2c2ccc(F)cc2)cc1 (configuration not stated),-2.84% (inactive)
12,COc1ccc(-n2ncc3c(SCC(=O)NNC(C)=O)ncnc32)cc1,26.3% (active)
13,COCCn1c(SCC(=O)Nc2cc(Cl)ccc2OC)nc2c(c1=O)SC(C)C2 (configuration not stated),-1.62% (inactive)
14,CC(=O)Nc1ccc(/C=N/NC(=O)c2cccs2)cc1,58.5% (active)
15,O=C(Nc1ccncc1)c1ccc([N+](=O)[O-])cc1Cl,-4.24% (inactive)
16,Cc1ccc(NC(=O)CSc2nnc(CNC(=O)c3ccccc3F)o2)cc1Cl,7.13% (inactive)
17,Cc1nc(NC2=NC(C(=O)Nc3ccc(Cl)cc3)CC(=O)N2)nc2ccccc12 (configuration not stated),-1.93% (inactive)
18,CC(C)C[C@H](NC(=O)C1CCC(CNC(=O)[C@@H]2CCCN2C(=O)OC(C)(C)C)CC1)C(=O)O (some centres not stated),0.405% (inactive)
19,COc1ccc2oc(N)c(C=O)c(=O)c2c1,11.3% (inactive)
20,NC(=O)NC(=O)CSc1nc2cc([N+](=O)[O-])ccc2n1-c1cccc(C(F)(F)F)c1,-1.36% (inactive)
21,CCn1c(CSc2nc(C)cc(C)n2)nnc1SCC(N)=O,-2.49% (inactive)
22,NC(=NC(=O)c1ccccc1)N1CCOCC1,-1.9% (inactive)
23,CCc1ccc(NC(=O)C(C)OC(=O)/C=C/c2cccc([N+](=O)[O-])c2)cc1 (configuration not stated),59.2% (active)
24,O=C(Nc1ccc(S(=O)(=O)N2CCCCC2)cc1)c1cnccn1,-3.02% (inactive)
25,CCC(C)N1CC(=O)N2Cc3[nH]c4ccccc4c3C[C@H]2C1=O (some centres not stated),-5.44% (inactive)
26,Cc1ccc(C(=O)NCC(=O)NCc2cc(=O)n(C)c(=O)n2C)cc1,-0.788% (inactive)
27,CC(=O)NC(=S)Nc1ccc(NC(=O)c2cccnc2)cc1,1.22% (inactive)
